# Records with an inconclusive call do not appear. Activity calls are given as the source filed them. Unless noted, calls follow the shape of the full dose curve.
# Tests used:
# [1] = molecular target: Estrogen receptor (Homo sapiens) (UniProt P03372); experiment: qHTS assay for small molecule agonists of estrogen receptor alpha signaling (AID 588514);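 also: 0% = vehicle only and 100% = reference agonist; nearly all actives have a fitted effect of over 70% in size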
# In short: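 Fluorescence from CCF4 cleavage reports ER-alpha-driven beta-lactamase expression in HEK 293 cells treated 18 hrs at 37 C. Data normalized to 17-beta-estradiol (20 nM) and DMSO, fitted to Hill equation.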
# [2] = molecular target: Androgen receptor (Homo sapiens) (UniProt P10275); experiment: qHTS assay for small molecule agonists of androgen receptor signaling (AID 588515; active = well fitted curve in the direction sought with a large enough effect in the signal ratio, with a control signal flat; the % refers to the signal ratio; also: % is scaled to controls: 0 for no effect and ±100 for the full control effect); settings: AR-UAS-bla HEK293, beta-lactamase ratio, agonist 16 h; stronger effect = higher value
# In short: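 Stimulation of an AR-responsive β-lactamase reporter in GripTite HEK293 cells was measured after 16 h compound exposure at 37 °C, via CCF4 fluorescence after 2 h RT. EC50 from Hill fits, normalized to R1881 at 30 nM.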
# [3] = molecular target: Glucocorticoid receptor (Homo sapiens) (UniProt P04150); experiment: qHTS assay for small molecule agonists of glucocorticoid receptor signaling (AID 588532; active = well fitted curve in the direction sought with a large enough effect in the signal ratio, with a control signal flat; the % refers to the signal ratio;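 also: 100% = dexamethasone at 0.1 µM and 0% = DMSO only wells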); settings: HeLa MMTV-bla, beta-lactamase ratio, agonist, 18 h; stronger effect = higher value; percent of dexamethasone control, DMSO zero
# In short: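 Agonist-mode qHTS: GRE-driven beta-lactamase in HeLa cells exposed 18 h to titrated compounds (up to 92 uM), then CCF4 ratio read after 2 h at RT; Hill-fitted EC50, efficacy relative to 0.1 uM dexamethasone.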
# [4] = molecular target: Glucocorticoid receptor (Homo sapiens) (UniProt P04150); experiment: qHTS assay for small molecule antagonists of glucocorticoid receptor signaling (AID 588533; active = well fitted inhibition curve with a large enough effect in the signal ratio, with a control signal flat, not every such curve was filed as active; the % refers to the signal ratio;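 also: cells stimulated with 2 nM dexamethasone as agonist; % is scaled to controls: 0 for no effect and ±100 for the full control effect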)
# In short: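 Antagonist-mode qHTS: compound titrations added to GRE-bla HeLa cells, then dexamethasone 2 nM final; 18 h, 37 C. CCF4 FRET fluorescence normalized to dexamethasone and DMSO; IC50 from Hill fit.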
# [5] = molecular target: Vitamin D3 receptor (Homo sapiens) (UniProt P11473); experiment: qHTS assay for small molecule antagonists of vitamin D receptor signaling (AID 588541);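 also: receptor activated by calcitriol during compound treatment; series mostly up to about 77 µM; % is scaled to controls: 0 for no effect and ±100 for the full control effect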
# In short: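 Antagonist-mode beta-lactamase reporter assay: HEK293T VDR-UAS-bla cells were exposed to titrated compound alongside 1-alpha,25-dihydroxyvitamin D3 at 3 nM final for 16 h. Values were normalized to the 50 nM agonist control and DMSO basal, with IC50 and efficacy from Hill equation fits.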
# [6] = molecular target: Vitamin D3 receptor (Homo sapiens) (UniProt P11473); experiment: qHTS assay for small molecule agonists of vitamin D receptor signaling (AID 588543);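 also: 0% = DMSO basal and 100% = reference agonist control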
# In short: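 Reporter cells (HEK293T, VDR-UAS-bla) were seeded in medium with 2% charcoal-stripped serum and incubated 5 h, then compounds in concentration series were added for 16 h at 37 °C. Stimulation was scaled between DMSO basal and 50 nM 1α,25-dihydroxyvitamin D3.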
# [7] = molecular target: Thyroid hormone receptor beta (Homo sapiens) (UniProt P10828); experiment: qHTS assay for small molecule agonists of thyroid hormone receptor beta signaling (AID 588545)
# In short: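 Agonist activity was read as beta-lactamase CCF4 fluorescence (405 ex, 460/530 em), scaled between DMSO (0%) and 10 nM T3 (100%), then Hill-fitted for EC50 and efficacy. HEK 293 TR-UAS-bla cells in 2% charcoal/dextran FBS medium were exposed 18 h at 37 C.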
# [8] = qHTS assay for small molecule antagonists of retinoid X receptor alpha signaling (AID 588546; active = well fitted inhibition curve with a large enough effect in the signal ratio, with a control signal flat, not every such curve was filed as active; the % refers to the signal ratio;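 also: cells stimulated with 9-cis-retinoic acid as agonist; % is scaled to controls: 0 for no effect and ±100 for the full control effect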); settings: HEK293T RXRa-UAS-bla, beta-lactamase ratio, antagonist mode; measured here: W530 green channel, cytotoxicity proxy
# In short: (§1)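 Beta-lactamase reporter inhibition, read as CCF4 fluorescence ratio (ex 405, em 460/530 nm) after 2 h at RT. HEK293T UAS-bla cells, 2500/well, were stimulated with 9-cis-RA at 500 or 100 nM final alongside test compound for 18 h at 37 C.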
# [9] = molecular target: Retinoic acid receptor RXR-alpha (Homo sapiens) (UniProt P19793); experiment: as above; settings: HEK293T RXRa-UAS-bla, beta-lactamase ratio, antagonist mode
# In short: as §1
# [10] = molecular target: Thyroid hormone receptor beta (Homo sapiens) (UniProt P10828); experiment: qHTS assay for small molecule antagonists of thyroid hormone receptor beta signaling (AID 588547; active = well fitted inhibition curve with a large enough effect in the signal ratio, with a control signal flat, not every such curve was filed as active; the % refers to the signal ratio); settings: TR-UAS-bla HEK293, beta-lactamase ratio, antagonist mode, 18 h
# In short: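 Inhibition of T3-driven (0.4nM final) beta-lactamase reporter activity was measured over 0.59 nM to 92 uM compound after 18 h at 37 C. The cells were GripTite HEK293 TR-UAS-bla in charcoal/dextran-stripped serum, with CCF4 ratio read-out and IC50 from Hill fits.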
# [11] = qHTS assay for small molecule agonists of the antioxidant response element (ARE) signaling pathway (AID 651741; active = well fitted activation curve with a large enough effect in the signal ratio; the % refers to the signal ratio; also: potency is read from the fitted curve at half-maximal effect)
# In short: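 Agonist activity is measured as ARE-driven beta-lactamase expression in a stable HepG2 reporter line, using 16 h compound treatment at 37 C and a FRET substrate fluorescence readout after 2 h.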
# [12] = qHTS assay for small molecule activators of the p53 signaling pathway (AID 651743; active = well fitted activation curve with a large enough effect in the signal ratio, not every such curve was filed as active; the % refers to the signal ratio; also: series mostly up to about 92 µM; % of control where 0% means no effect); settings: HCT-116 p53RE-bla, beta-lactamase FRET ratio, 16 h; activation: stronger effect = higher value
# In short: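 A beta-lactamase reporter under p53 response element control, stably carried by HCT-116 cells, reported pathway activation. Test compounds were applied for 16 hours at 37 C, and fluorescence was measured 2 hours after adding the B/G FRET substrate.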
# [13] = qHTS assay for small molecule disruptors of the mitochondrial membrane potential - 1 hr assay (AID 651754); also: % is scaled to controls: 0 for no effect and ±100 for the full control effect; nearly all actives have a fitted effect of over 35% in size
# In short: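 In this qHTS format, a 1 hr compound treatment of HepG2 cells precedes Mito-MPS staining, and membrane potential is judged from aggregate (red) against monomer (green) fluorescence intensity.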
# [14] = qHTS assay for small molecule disruptors of the mitochondrial membrane potential - 5 hr assay (AID 651755); also: % is scaled to controls: 0 for no effect and ±100 for the full control effect; nearly all actives have a fitted effect of over 40% in size
# In short: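 Membrane-potential dye readout: red aggregate (540 ex/590 em) versus green monomer (490 ex/535 em) fluorescence after 30 min dye loading, following 5 hr compound exposure at 37C of overnight-plated HepG2 cells.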
# [15] = molecular target: Tumor necrosis factor (Homo sapiens) (UniProt P01375); experiment: qHTS assay to identify small molecules that stimulate Tumor Necrosis Factor-alpha (TNF-alpha) secretion (AID 651757; active = well fitted curve in the direction sought with a large enough effect in the signal ratio; the % refers to the signal ratio; also: 0% is about no effect)
# In short: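 Using 3000 THP-1 cells per well, compounds and controls were applied for 17 hrs at 37 C. Detection followed with two labeled anti-TNF-alpha antibodies (cryptate donor, XL665 acceptor) for 3 hr at room temperature, measured by TR-FRET.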
# [16] = qHTS assay for environmental chemicals that activate the Aryl hydrocarbon Receptor (AhR) signaling pathway (AID 651777; active = well fitted curve in the direction sought with a large enough effect; an effect the other way counts as inactive or inconclusive; also: % of control where 0% means no effect; nearly all actives have a fitted effect of over 15% in size); settings: 1A2-DRE human hepatoma cells, luciferase, 24 h; activation: stronger effect = higher value
# In short: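 Luminescence read-out: One-Glo added for 30 min at RT after 24 hr compound treatment (37 C, 5% CO2) of human hepatoma cells expressing a DRE/CYP1A2 promoter–luciferase reporter; increased signal indicates AhR activation.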
# [17] = molecular target: Peroxisome proliferator-activated receptor alpha (Homo sapiens) (UniProt Q07869); experiment: qHTS assay for small molecule agonists of the peroxisome proliferator-activated receptor alpha (PPARalpha) signaling pathway (AID 651778; active = well fitted curve in the direction sought with a large enough effect; an effect the other way counts as inactive or inconclusive; also: % of control where 0% means no effect); settings: PathHunter PPARalpha complementation, chemiluminescence, 6 h; max response: stronger effect = higher value
# In short: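 Chemiluminescence from complemented enzyme reported PPARalpha activation in cells after 6 hr of compound treatment at 37 C. The detection reagent was incubated for 60 min at room temperature, and compounds were scored as agonists.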
# [18] = qHTS assay for small molecule agonists of the antioxidant response element (ARE) signaling pathway measured by Nrf2-dependant transcriptional activity (AID 720636; active = well fitted curve in the direction sought with a large enough effect in the repeat runs; an effect the other way counts as inactive or inconclusive;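 also: HepG2 cells with an ARE-driven luciferase reporter; % of control where 0% means no effect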)
# In short: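 HepG2 ARE-luc reporter line, 1% dialyzed FBS; 6 hr attachment at 37 C, compound pinned in, 16 hr at 37 C/5% CO2; ONE-Glo, 30 min RT, luminescence read.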
# [19] = qHTS assay for small molecule agonists of the antioxidant response element (ARE) signaling pathway measured by Nrf2-dependant transcriptional activity - cell viability counter screen (AID 720653; active = well fitted curve in the direction sought with a large enough effect in the repeat runs; an effect the other way counts as inactive or inconclusive; also: % is scaled to controls: 0 for no effect and ±100 for the full control effect); settings: ARE-bla HepG2 viability, CellTiter-Glo ATP luminescence, 16 h; max response: stronger effect = lower value
# In short: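 Cytotoxicity counter screen: intracellular ATP quantified by CellTiter-Glo luminescence in the same ARE-bla HepG2 plates, after 16 h compound exposure and a 2 h beta-lactamase substrate step.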
# [20] = qHTS assay for cell viability of the p53RE-bla HCT-116 cell line (AID 743292; active = well fitted curve in the direction sought with a large enough effect; an effect the other way counts as inactive or inconclusive; also: % is scaled to controls: 0 for no effect and ±100 for the full control effect; nearly all actives have a fitted effect of over 55% in size)
# In short: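 Luminescent ATP quantitation (CellTiter-Glo) served as the viability read-out; reagent was added after 16 h compound exposure at 37 C and read after 30 min at room temperature. Cells: p53RE-bla HCT-116, 4,000 per well.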
# [21] = molecular target: Nuclear receptor subfamily 1 group I member 2 (Rattus norvegicus) (UniProt Q9R1A7); experiment: qHTS assay for small molecule activators of the rat pregnane X receptor (rPXR) signaling pathway (AID 651751; call rule not given here; also: 0% is about no effect); settings: rPXR reporter cells, luciferase (One-Glo), 24 h
# Nuclear receptor subfamily 1 group I member 2 (Rattus norvegicus), sequence (Q9R1A7 whole entry, looked up): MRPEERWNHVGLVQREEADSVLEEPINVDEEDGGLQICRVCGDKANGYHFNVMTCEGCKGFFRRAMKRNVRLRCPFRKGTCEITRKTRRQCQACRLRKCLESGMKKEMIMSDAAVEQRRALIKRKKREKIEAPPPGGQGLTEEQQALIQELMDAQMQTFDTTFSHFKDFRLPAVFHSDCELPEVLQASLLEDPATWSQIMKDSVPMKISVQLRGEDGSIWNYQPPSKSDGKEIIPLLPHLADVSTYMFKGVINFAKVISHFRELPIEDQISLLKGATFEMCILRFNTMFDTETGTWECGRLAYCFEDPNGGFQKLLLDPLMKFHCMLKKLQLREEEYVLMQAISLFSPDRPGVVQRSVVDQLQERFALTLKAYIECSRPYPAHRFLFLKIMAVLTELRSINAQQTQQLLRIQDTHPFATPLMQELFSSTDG
# Glucocorticoid receptor (Homo sapiens), sequence (P04150 whole entry, looked up): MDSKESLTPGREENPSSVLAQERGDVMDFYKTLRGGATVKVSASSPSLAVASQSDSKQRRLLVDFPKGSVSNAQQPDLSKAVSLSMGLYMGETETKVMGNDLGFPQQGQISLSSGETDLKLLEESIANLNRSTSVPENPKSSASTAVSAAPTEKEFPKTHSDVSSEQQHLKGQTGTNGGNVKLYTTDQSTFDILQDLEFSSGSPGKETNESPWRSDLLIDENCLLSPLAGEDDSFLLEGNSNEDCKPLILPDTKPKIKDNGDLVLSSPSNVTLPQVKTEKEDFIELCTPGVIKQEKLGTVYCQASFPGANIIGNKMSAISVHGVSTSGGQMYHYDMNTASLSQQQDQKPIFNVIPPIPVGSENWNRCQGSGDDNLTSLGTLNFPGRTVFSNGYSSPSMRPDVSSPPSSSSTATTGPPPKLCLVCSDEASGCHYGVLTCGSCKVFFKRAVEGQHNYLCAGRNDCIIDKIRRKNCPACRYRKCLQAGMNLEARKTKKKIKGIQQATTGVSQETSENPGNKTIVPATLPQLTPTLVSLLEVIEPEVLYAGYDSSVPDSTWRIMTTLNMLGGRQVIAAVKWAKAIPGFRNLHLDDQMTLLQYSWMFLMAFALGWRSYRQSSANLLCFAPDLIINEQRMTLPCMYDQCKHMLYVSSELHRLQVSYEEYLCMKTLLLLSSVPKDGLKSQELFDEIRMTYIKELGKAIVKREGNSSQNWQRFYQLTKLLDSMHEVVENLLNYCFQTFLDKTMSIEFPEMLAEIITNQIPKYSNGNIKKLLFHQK
# Thyroid hormone receptor beta (Homo sapiens), sequence (P10828 whole entry, looked up): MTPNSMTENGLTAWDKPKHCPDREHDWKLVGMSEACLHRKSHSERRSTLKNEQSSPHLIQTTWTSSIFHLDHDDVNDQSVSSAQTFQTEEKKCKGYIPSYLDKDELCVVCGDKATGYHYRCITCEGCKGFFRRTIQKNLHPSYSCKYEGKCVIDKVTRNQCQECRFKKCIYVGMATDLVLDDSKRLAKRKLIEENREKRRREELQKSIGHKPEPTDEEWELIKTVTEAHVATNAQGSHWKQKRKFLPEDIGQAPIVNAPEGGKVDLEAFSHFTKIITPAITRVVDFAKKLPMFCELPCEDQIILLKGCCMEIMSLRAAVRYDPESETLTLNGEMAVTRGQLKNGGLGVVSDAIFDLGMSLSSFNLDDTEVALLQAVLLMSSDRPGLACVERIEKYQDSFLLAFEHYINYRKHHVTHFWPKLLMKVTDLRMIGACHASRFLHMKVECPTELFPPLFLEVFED
# Vitamin D3 receptor (Homo sapiens), sequence (P11473 whole entry, looked up): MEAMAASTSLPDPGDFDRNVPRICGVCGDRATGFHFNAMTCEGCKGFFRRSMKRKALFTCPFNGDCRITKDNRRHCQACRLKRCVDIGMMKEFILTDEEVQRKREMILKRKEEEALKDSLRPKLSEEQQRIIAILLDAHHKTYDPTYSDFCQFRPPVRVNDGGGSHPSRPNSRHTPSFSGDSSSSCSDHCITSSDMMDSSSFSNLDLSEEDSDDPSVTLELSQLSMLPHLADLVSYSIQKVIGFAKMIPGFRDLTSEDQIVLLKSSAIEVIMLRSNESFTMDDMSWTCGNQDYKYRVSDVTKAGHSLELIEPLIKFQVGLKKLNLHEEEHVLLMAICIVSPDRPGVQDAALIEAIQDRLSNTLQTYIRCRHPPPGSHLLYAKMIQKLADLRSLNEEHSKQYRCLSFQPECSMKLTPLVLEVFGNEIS
# Androgen receptor (Homo sapiens), sequence (P10275 whole entry, looked up): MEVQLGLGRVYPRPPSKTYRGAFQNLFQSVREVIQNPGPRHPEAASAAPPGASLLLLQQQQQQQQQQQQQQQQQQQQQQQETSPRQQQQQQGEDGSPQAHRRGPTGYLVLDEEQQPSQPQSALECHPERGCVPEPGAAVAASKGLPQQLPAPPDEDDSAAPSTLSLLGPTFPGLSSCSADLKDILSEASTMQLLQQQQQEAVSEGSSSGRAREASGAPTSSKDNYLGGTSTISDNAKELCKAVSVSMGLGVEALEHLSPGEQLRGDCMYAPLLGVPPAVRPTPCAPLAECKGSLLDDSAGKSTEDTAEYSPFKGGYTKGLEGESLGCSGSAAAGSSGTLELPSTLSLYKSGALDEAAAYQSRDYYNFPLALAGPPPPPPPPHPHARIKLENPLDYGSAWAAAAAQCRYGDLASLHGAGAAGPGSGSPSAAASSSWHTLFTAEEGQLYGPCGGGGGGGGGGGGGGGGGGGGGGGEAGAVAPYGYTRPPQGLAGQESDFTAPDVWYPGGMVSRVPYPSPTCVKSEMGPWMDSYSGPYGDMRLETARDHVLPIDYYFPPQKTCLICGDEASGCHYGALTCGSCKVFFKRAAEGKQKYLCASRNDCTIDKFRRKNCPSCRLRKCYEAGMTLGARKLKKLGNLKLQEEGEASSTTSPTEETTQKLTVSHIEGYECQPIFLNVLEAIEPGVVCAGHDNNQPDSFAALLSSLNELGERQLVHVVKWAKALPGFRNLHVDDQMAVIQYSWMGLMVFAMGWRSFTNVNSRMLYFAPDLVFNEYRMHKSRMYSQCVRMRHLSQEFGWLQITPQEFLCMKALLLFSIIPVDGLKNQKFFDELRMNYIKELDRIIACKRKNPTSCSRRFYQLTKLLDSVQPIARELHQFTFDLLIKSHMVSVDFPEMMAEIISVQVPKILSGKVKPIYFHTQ
# Tumor necrosis factor (Homo sapiens), sequence (P01375 whole entry, looked up): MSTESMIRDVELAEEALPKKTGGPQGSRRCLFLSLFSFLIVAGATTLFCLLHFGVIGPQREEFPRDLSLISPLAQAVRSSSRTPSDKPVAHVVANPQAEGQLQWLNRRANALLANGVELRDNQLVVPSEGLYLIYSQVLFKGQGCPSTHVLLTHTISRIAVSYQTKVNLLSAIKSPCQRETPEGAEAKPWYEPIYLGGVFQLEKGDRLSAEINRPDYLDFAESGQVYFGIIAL
# Estrogen receptor (Homo sapiens), sequence (P03372 whole entry, looked up): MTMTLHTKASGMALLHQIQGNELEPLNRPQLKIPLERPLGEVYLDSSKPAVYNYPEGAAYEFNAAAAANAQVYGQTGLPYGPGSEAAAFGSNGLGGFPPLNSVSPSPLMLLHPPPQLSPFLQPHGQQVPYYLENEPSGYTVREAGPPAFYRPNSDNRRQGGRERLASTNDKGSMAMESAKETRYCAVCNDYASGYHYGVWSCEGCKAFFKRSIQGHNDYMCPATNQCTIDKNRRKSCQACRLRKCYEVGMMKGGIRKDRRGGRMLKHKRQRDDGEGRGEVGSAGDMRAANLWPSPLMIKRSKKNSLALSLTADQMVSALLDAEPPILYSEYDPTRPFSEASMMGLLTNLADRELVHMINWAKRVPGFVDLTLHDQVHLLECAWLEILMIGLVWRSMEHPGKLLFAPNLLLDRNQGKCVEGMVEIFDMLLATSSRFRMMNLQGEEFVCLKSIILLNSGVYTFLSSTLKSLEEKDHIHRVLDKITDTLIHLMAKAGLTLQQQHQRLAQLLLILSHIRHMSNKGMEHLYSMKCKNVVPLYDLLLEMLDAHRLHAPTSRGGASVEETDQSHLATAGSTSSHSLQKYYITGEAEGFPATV
# Peroxisome proliferator-activated receptor alpha (Homo sapiens), sequence (Q07869 whole entry, looked up): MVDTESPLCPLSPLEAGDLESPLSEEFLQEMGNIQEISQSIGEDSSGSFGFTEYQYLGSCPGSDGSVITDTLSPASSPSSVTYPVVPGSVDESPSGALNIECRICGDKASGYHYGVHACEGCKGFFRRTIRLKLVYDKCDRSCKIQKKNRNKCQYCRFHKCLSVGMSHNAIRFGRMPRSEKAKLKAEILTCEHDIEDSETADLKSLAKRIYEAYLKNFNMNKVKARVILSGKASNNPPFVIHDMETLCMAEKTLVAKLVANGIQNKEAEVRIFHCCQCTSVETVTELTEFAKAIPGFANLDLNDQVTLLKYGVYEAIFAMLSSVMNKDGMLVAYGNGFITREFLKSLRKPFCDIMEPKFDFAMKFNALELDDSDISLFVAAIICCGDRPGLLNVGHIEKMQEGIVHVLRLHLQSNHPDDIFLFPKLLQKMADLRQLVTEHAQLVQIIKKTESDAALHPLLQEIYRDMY
# Retinoic acid receptor RXR-alpha (Homo sapiens), sequence (P19793 whole entry, looked up): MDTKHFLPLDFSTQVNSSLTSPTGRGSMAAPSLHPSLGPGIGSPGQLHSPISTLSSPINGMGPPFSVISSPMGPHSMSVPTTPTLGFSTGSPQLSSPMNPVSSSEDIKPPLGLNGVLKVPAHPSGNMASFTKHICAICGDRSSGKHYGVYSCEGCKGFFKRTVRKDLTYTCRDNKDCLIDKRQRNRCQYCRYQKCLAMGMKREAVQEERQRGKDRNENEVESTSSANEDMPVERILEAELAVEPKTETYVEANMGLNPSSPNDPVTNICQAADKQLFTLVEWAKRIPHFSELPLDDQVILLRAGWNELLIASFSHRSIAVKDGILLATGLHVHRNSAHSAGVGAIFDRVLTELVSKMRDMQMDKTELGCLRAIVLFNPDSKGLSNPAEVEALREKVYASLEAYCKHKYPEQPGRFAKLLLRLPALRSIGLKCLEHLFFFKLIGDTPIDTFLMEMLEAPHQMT
smiles,measurement,setting,value
CCc1ccc(C(c2ccc(CC)cc2)C(Cl)Cl)cc1,Potency,[1],inactive
same,activation,[2],-10.8% (inactive)
same,activation,[3],1.14% (inactive)
same,Potency,[4],inactive
same,Potency,[5],inactive
same,Potency,[6],inactive
same,Potency,[7],inactive
same,max response,[8],-4.78%
same,max response,[9],-8.97% (inactive)
same,activity change % (negative = inhibition),[10],13.5% (inactive)
same,Potency,[11],66.8 µM (active)
same,activation,[12],-0.867% (inactive)
same,Potency,[13],inactive
same,Potency,[14],inactive
same,Potency,[15],inactive
same,activation,[16],-0.69% (inactive)
same,max response,[17],-1.02% (inactive)
same,Potency,[18],inactive
same,max response,[19],-5.77% (inactive)
same,Potency,[20],inactive
same,max response,[21],1.82% (inactive)

# — PubChem BioAssay (NCATS)
